Cruzain noTriton = cruzain (T. cruzi) inhibition without detergent. actives 2.3% (n = 200,000). Potency, µM, hits mostly inhibitors. AID 1476. purified cruzain, Z-FR-AMC fluorescence, no detergent. P25779; note: nearly all actives have a fitted effect of over 40% in size
Target sequence (P25779 123-467 limits assumed): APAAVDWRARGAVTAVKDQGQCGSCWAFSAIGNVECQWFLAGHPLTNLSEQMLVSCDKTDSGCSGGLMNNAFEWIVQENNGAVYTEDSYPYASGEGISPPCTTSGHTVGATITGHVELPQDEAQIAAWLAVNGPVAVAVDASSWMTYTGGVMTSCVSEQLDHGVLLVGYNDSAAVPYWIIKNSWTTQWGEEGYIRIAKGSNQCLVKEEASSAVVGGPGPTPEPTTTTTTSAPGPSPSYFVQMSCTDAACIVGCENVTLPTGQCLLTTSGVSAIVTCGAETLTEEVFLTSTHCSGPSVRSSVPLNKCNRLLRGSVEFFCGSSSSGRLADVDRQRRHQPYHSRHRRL
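Purified cruzain at 1.5 nM, pre-incubated 15 min with compound at room temperature in 100 mM sodium acetate pH 5.5, 5 mM DTT, 0.00005% Triton X-100. Reaction started with 2 uM Z-FR-AMC; AMC fluorescence increase over 60 s gives rate.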
Cruzain inh Det = cruzain (T. cruzi) inhibition with detergent; P25779; purified cruzain, Z-FR-AMC fluorescence, 0.01% Triton; Potency, µM, hits mostly inhibitors; actives 0.43% (n = 200,000); note: nearly all actives have a fitted effect of over 40% in size
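Z-FR-AMC hydrolysis (2 uM substrate) by cruzain (1.5 nM) monitored kinetically at ex 360/em 450 nm after 15 min room-temperature compound exposure; 0.01% Triton X-100, pH 5.5, 5 mM DTT.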
Numbers stand for hits; 0 = inactive; ? = inconclusive. The list is not random: actives were taken first. Their share in the collection is about 2.4%. Calls come from the whole dose curve; as a rule, active = well fitted curve in the direction sought with a large enough effect; inconclusive = small, poorly fitted or top-dose-only effect, or another doubt; inactive = no such curve, though single readings can be large; an effect the other way counts as inactive or inconclusive.

SMILES	Cruzain noTriton	Cruzain inh Det
CCc1ccc(NCc2cc3ccc(OC)cc3n(CC(=O)Nc3ccc(C)c(Cl)c3)c2=O)cc1	25µM	0
COc1ccc2[nH]cc(CCNc3nc(-c4ccc(C(=O)N(C)C)cc4)nc4ccccc34)c2c1	0	0
O=C(NCc1cccc(F)c1)c1ccc(N2C(=O)Cn3c(cc4sccc43)C2=O)cc1	25µM	0
COc1ccc(S(=O)(=O)n2nc(OC(=O)c3cccs3)cc2N)cc1	12.6µM	?
CCN(CC)S(=O)(=O)c1ccc(Cl)c(NC(=O)COC(=O)c2c(C)noc2C)c1	0	0
CCOc1ccc(OCc2ccc(C(=O)O)o2)cc1	0	0
CCOc1ccc(/C=C2/SC(=S)N(n3c(C)ccc3C)C2=O)cc1	0	0
CCSc1nnc([C@H](Cc2ccccc2)NC(=O)OC(C)(C)C)o1	0	0
CCOc1ccc(NC(=O)C2CC(=O)N(CC)C(=Nc3ccc4c(c3)OCO4)S2)cc1 (configuration not stated)	0	0
CN1CCN(S(=O)(=O)c2ccc(Br)c3nsnc23)CC1	0	0
O=C(Nc1ccc(Cl)cc1)Nc1ccc(N2CCCC2)c(S(=O)(=O)Nc2ccccc2Cl)c1	?	0
N#C/C(=C\c1ccc(-c2cccc(Cl)c2)o1)C(=O)Nc1cccc2cccnc12	3.16µM	0
O=C(Nc1ccc(-c2nc3ccccc3[nH]2)cc1)c1ccccc1NS(=O)(=O)c1ccc(F)cc1	16µM	0
CCc1ccc(NC(=O)C(C)Oc2nnc(-c3cccs3)c(-c3cccs3)n2)cc1 (configuration not stated)	20µM	0
Cc1nn2c(NCCOCCO)c3c(nc2c1-c1ccccc1)CCCC3	0	0
Cc1ccc(S(=O)(=O)N2Cc3ccccc3CC2C(=O)Nc2ccc3c(c2)OCO3)cc1 (configuration not stated)	?	0
NS(=O)(=O)c1cccc(NC(=O)COC(=O)c2cc(-c3ccc(Cl)cc3)nc3ccccc23)c1	0	0
O=C(CSc1ncnc2scc(-c3ccc(Cl)cc3)c12)NCc1ccc2c(c1)OCO2	?	0
COc1cc(C2C(C#N)=C(N)Oc3c2ccc2ccccc32)ccc1OCC(=O)Nc1ccc(C)cc1 (configuration not stated)	10µM	0
O=C(CC1CCCC1)NCCc1cn2ccccc2n1	0	0
c1ccc2c(CSc3nnc(-c4ccncc4)o3)cccc2c1	0	0
CC1CCN(C(=O)Cn2c(=O)n(Cc3ccc4c(c3)OCO4)c(=O)c3ccccc32)CC1	0	0
COC(=O)/C=C/C(=O)N1CCN(c2ccccc2C)CC1	0	0
Cc1ccccc1OCC(=O)Nc1sc(C(=O)Nc2cccc(C)c2C)c(C)c1C#N	7.94µM	0
O=C(NCc1cn2ccsc2n1)c1c(F)cccc1Cl	20µM	0
SMILES	Cruzain noTriton	Cruzain inh Det
COc1cc2ccccc2cc1C(=O)Nc1ccc2oc(-c3ccc(Cl)cc3)nc2c1	0	0
CCCCC(=O)O[C@@]1(C(=O)CO)C(C)CC2C3CCC4=CC(=O)C=C[C@@]4(C)[C@]3(F)C(O)C[C@]21C (some centres not stated)	?	0
C#CCn1c(=NC(=O)c2ccc(S(=O)(=O)N3CCc4ccccc4C3)cc2)sc2cc(S(N)(=O)=O)ccc21	10µM	0
Cc1cc(/C=C2/SC(=S)N(c3ccc([N+](=O)[O-])cc3)C2=O)c(C)n1-c1cccnc1	15.8µM	0
Cc1ccc2nc(-c3ccc(NC(=O)COC(=O)c4ccco4)cc3)sc2c1	?	0
COc1ccccc1NC(=O)c1ccccc1NS(C)(=O)=O	0	0
COc1ccc(C2/C=C\CC(NC(=O)OCC3c4ccccc4-c4ccccc43)CC(=O)N2Cc2cccc(F)c2)cc1 (configuration not stated)	?	0
CCCCc1cc(=O)oc2cc(OCc3nn[nH]n3)c(Cl)cc12	0	0
Cc1[nH]nc2oc(=O)c(CCO)c(C)c12	0	0
COc1ccc(C(=O)N/N=C/c2ccc(OC)c(CN3CCN(c4ccc(F)cc4)CC3)c2)cc1	0	0
Cc1ccccc1C(=O)NC(NC(=S)Nc1ccc(S(N)(=O)=O)cc1)C(Cl)(Cl)Cl (configuration not stated)	0	12.6µM
COc1cc(OC)cc(C(=O)Nc2ccc3oc(-c4cccc5c(Br)cccc45)nc3c2)c1	0	0
Cc1cccc(CS(=O)(=O)CC2Nc3ccc(C(=O)NCc4ccccc4Cl)cc3NC2=O)c1 (configuration not stated)	?	0
O=C(Nc1nc2ccc(SC(F)F)cc2s1)c1ccc(NS(=O)(=O)c2ccc(F)c(F)c2)cc1	31.6µM	0
CCOc1ccc(CCNc2nc3c(-c4ccc(C)cc4)nnn3c3ccccc23)cc1OCC	0	0
COc1ccc([N+](=O)[O-])cc1NC(=O)C(C)c1ccccc1 (configuration not stated)	0	0
CCn1c2ccccc2c2cc(NC(=O)C(C)Oc3ccc(OC)cc3)ccc21 (configuration not stated)	25µM	0
CCN1/C(=C2\OC(=S)N(C)C2=O)Sc2ccccc21	0	0
CC(C)c1ccc(N2C(=O)CSC23C(=O)N(Cc2cccc(F)c2)c2ccccc23)cc1 (configuration not stated)	0	0

Bioassay records as filed in PubChem BioAssay.
